Laboratory results as given in PubChem BioAssay (EPA / NIEHS).
“And” between values parts separate entries of the source, which are not always exact repeats. Equal values may be shown once. More than one record can exist for a structure, and the calls need not agree. The source made the active and inactive calls. Rule for the calls: active = hit-call score of the fitted dose curve at least 0.9, where 1 is the maximum; inactive = score below 0.9.

What was measured:
[1] = ATG_GLI_CIS: Attagene CIS-FACTORIAL HepG2 Assay for human Zinc Finger Protein GLI1 (AID 2282945); settings: HepG2, Attagene cis-factorial reporter mRNA, GLI element; actives raise or lower the signal
How it was run: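 HepG2 cells transiently transfected with cis-promoter multiplexed reporter units report endogenous transcription factor activity. After 24 h chemical exposure, reporter mRNA was quantified by RT-PCR, 6-FAM labelling, HpaI digestion and capillary electrophoresis, with bidirectional fitting against DMSO.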

[2] = target: Bile acid receptor (Homo sapiens) (UniProt Q96RI1); test: ATG_IR1_CIS: Attagene CIS-FACTORIAL HepG2 Assay for human Nuclear Receptor Subfamily 1 Group H Member 4 (NR1H4), IR1 submotif (AID 2282946); settings: IR1 reporter transcription, actives raise or lower the signal
Sequence of Bile acid receptor (Homo sapiens) (Q96RI1 whole entry, looked up): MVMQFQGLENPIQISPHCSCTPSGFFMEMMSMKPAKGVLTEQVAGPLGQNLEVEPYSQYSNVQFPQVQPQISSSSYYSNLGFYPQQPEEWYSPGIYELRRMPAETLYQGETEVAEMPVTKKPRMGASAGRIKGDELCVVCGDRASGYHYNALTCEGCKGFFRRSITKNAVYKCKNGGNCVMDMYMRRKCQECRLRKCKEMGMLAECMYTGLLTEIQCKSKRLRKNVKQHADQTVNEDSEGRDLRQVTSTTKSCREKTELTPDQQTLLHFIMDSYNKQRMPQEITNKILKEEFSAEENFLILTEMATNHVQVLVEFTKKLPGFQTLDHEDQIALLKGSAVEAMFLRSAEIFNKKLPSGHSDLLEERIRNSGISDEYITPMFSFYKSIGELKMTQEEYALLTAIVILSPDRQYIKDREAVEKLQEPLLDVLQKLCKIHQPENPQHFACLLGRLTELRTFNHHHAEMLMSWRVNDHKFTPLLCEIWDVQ
How it was run: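 Transient MRTU transfection, HepG2; 24 h dosing; RNA → RT-PCR → 6-FAM primer extension → HpaI digest → capillary electrophoresis fluorescence. Gain/loss of signal fitted relative to DMSO.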

[3] = ATG_GRE_CIS: Attagene CIS-FACTORIAL HepG2 Assay for human Glucocorticoid Response Elements (GRE) (AID 2282947); settings: HepG2 GRE cis-reporter, Attagene multiplex mRNA; actives raise or lower the signal
How it was run: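 HepG2 cells transiently transfected with multiple cis-promoter reporter units measure endogenous TF activity; 24 h compound exposure. Reporter mRNA quantified by RT-PCR, FAM labelling, HpaI digestion and capillary electrophoresis; bidirectional fit vs DMSO baseline.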

[4] = ATG_ISRE_CIS: Attagene CIS-FACTORIAL HepG2 Assay for human Interferon Regulatory Factor 1 (IRF1) binding to an Interferon-Stimulated Response Element (ISRE) (AID 2282948); settings: HepG2 ISRE cis-reporter (Attagene), mRNA transcription readout; actives raise or lower the signal
How it was run: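 HepG2 cells transiently transfected with multiplexed cis-promoter reporter units; after 24 h compound exposure, reporter mRNA quantified by RT-PCR, FAM labelling, HpaI digestion and capillary electrophoresis. Bidirectional fit versus DMSO baseline.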

[5] = ATG_M_32_CIS: Attagene CIS-FACTORIAL HepG2 Assay for M32 Transcription Factor (Internal Marker) (AID 2282949); settings: HepG2 Attagene cis-factorial M32 reporter, mRNA; actives raise or lower the signal;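 note: background control marker of the multiplexed CIS panel rather than a real target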
How it was run: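 Internal background marker read-out: RT-PCR/capillary electrophoresis fluorescence of reporter transcripts from transiently transfected HepG2 cells after 24 h chemical exposure. Activity fitted bidirectionally relative to DMSO negative control.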

[6] = ATG_M_06_CIS: Attagene CIS-FACTORIAL HepG2 Assay for M06 Transcription Factor (Internal Marker) (AID 2282950); settings: HepG2 Attagene CIS-FACTORIAL M06 internal marker reporter; actives raise or lower the signal
How it was run: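 Serves as a background control readout. Transfected HepG2 exposed to compounds for 24 h, then reporter transcripts quantified by fluorescent RT-PCR and capillary electrophoresis. Both directions fitted against DMSO baseline.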

[7] = target: Hypoxia-inducible factor 1-alpha (Homo sapiens) (UniProt Q16665); test: ATG_HIF1a_CIS: Attagene CIS-FACTORIAL HepG2 Assay for human Hypoxia Inducible Factor 1 (HIF1A) (AID 2282951); settings: HepG2 Attagene cis-factorial HIF1a reporter transcription; actives raise or lower the signal
Sequence of Hypoxia-inducible factor 1-alpha (Homo sapiens) (Q16665 whole entry, looked up): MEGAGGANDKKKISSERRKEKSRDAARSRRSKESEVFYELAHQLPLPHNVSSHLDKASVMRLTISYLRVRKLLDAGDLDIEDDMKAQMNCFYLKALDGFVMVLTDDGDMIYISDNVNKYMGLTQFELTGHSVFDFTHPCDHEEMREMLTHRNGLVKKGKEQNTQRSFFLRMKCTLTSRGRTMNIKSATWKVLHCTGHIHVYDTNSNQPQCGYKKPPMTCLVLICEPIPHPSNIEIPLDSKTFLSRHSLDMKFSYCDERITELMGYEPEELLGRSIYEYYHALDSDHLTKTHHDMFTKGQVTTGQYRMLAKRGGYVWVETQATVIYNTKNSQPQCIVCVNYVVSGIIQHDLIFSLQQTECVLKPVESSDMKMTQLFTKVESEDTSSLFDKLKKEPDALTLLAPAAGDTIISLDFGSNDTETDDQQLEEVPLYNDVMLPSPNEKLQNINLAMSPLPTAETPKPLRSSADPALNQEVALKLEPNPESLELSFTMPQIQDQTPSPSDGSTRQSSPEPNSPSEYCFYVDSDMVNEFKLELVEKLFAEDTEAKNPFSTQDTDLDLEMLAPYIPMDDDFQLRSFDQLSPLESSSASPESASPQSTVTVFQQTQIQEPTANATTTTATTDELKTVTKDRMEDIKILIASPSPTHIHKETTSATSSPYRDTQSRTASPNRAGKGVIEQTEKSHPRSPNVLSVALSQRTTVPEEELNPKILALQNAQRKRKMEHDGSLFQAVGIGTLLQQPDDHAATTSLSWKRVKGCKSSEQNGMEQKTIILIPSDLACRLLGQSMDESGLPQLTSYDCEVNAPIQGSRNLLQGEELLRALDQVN
How it was run: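 HepG2 cells transiently transfected with multiplexed cis-promoter reporter units; reporter mRNA read 24 h after dosing by RT-PCR, 6-FAM primer-extension labelling, HpaI digestion and capillary electrophoresis. Bidirectional fit versus DMSO baseline.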

[8] = target: Hepatocyte nuclear factor 6 (Homo sapiens) (UniProt Q9UBC0); test: ATG_HNF6_CIS: Attagene CIS-FACTORIAL HepG2 Assay for human Hepatocyte Nuclear Factor 6 (HNF6) (AID 2282952); settings: HepG2 Attagene cis-factorial HNF6 reporter transcription; actives raise or lower the signal
Sequence of Hepatocyte nuclear factor 6 (Homo sapiens) (Q9UBC0 whole entry, looked up, the tested form may be a part): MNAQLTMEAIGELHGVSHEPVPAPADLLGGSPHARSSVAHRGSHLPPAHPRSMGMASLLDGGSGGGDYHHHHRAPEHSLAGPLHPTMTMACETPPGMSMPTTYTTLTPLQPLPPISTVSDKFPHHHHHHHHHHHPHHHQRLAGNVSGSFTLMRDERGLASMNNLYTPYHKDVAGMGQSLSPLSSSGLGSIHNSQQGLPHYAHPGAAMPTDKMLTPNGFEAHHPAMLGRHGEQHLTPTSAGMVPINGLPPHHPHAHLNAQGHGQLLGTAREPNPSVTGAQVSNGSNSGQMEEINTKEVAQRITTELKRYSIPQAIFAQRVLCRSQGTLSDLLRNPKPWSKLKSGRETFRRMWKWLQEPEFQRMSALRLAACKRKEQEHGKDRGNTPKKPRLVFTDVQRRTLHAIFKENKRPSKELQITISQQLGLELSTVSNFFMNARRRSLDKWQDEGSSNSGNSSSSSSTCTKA
How it was run: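 HepG2 cells transiently transfected with cis-element-driven multiplexed reporter units measuring endogenous transcription factor activity. After 24 h exposure, reporter mRNA quantified by RT-PCR, FAM-labelled fragments and capillary electrophoresis; bidirectional fitting versus DMSO.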

[9] = target: Heat shock factor protein 1 (Homo sapiens) (UniProt Q00613); test: ATG_HSE_CIS: Attagene CIS-FACTORIAL HepG2 Assay for human Heat Shock Transcription Factor 1 (HSE) (AID 2282953); settings: HepG2 HSE cis-reporter, Attagene RNA transcription; actives raise or lower the signal
Sequence of Heat shock factor protein 1 (Homo sapiens) (Q00613 whole entry, looked up): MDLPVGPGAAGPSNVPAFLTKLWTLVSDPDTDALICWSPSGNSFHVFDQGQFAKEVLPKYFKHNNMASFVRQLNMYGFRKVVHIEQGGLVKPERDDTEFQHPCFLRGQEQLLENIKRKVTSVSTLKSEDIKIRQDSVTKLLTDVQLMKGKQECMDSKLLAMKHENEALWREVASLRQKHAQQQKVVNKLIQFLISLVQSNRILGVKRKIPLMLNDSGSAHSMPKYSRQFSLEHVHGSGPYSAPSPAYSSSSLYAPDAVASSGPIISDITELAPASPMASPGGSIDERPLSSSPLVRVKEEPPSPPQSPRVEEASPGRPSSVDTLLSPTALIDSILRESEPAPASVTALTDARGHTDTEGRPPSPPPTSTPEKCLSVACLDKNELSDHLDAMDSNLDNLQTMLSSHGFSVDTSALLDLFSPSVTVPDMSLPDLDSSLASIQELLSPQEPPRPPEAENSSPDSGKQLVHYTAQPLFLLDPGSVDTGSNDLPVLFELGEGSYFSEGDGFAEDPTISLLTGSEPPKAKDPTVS
How it was run: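 Endogenous transcription factor activity in transiently transfected HepG2, read as reporter mRNA by RT-PCR with fluorescent capillary electrophoresis after 24 h. Gain or loss of signal fitted versus DMSO baseline.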

[10] = ATG_MRE_CIS: Attagene CIS-FACTORIAL HepG2 Assay for human Metal Responsive Element (MRE) (AID 2282954); settings: HepG2 MRE cis-reporter transcription, Attagene multiplex; actives raise or lower the signal
How it was run: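 HepG2 cells transiently transfected with multiple cis-element reporter units measure endogenous MTF1-driven transcription. After 24 h compound exposure, reporter mRNA is quantified by RT-PCR with 6-FAM labelling, HpaI digestion and capillary electrophoresis; bidirectional fits versus DMSO.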

[11] = ATG_PBREM_CIS: Attagene CIS-FACTORIAL HepG2 Assay for human Phenobarbital-responsive Enhancer Module (PBREM) (AID 2282955); settings: HepG2 PBREM cis-reporter, Attagene multiplexed transcription; actives raise or lower the signal
How it was run: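 HepG2 cells transiently transfected with multiple cis-regulated reporter transcription units; endogenous factor activity at the PBREM element measured as reporter mRNA 24 h after dosing, via RT-PCR and capillary electrophoresis of fluorescent fragments; bidirectional fitting versus DMSO.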

[12] = target: Paired box protein Pax-6 (Homo sapiens) (UniProt P26367); test: ATG_Pax6_CIS: Attagene CIS-FACTORIAL HepG2 Assay for human Paired Box 6 (PAX6) (AID 2282956); settings: HepG2 CIS-FACTORIAL PAX6 reporter transcription, RNA readout; actives raise or lower the signal
Sequence of Paired box protein Pax-6 (Homo sapiens) (P26367 whole entry, looked up): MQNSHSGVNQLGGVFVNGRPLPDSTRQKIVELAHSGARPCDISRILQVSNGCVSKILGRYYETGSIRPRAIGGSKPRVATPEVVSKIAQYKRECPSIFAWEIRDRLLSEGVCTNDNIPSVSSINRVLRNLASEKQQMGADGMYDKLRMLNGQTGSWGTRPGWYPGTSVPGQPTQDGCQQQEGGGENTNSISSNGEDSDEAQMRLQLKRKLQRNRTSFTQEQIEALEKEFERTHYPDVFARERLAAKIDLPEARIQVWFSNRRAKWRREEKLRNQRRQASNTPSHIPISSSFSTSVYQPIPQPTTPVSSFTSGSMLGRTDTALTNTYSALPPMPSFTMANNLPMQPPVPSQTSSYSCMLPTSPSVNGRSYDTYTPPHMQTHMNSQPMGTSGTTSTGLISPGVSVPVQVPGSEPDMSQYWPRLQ
How it was run: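 HepG2 cells transiently transfected with multiplexed cis-promoter reporter units (endogenous TF activity) were dosed for 24 h. Reporter mRNA was quantified by RT-PCR, 6-FAM labeling, HpaI digestion and capillary electrophoresis; bidirectional fitting versus DMSO baseline.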

[13] = ATG_PXRE_CIS: Attagene CIS-FACTORIAL HepG2 Assay for human Pregnane X Receptor Element (PXRE) (AID 2282957); settings: HepG2 Attagene CIS-FACTORIAL PXRE reporter, mRNA; actives raise or lower the signal
How it was run: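 HepG2 cells transiently transfected with cis-element-driven multiplexed reporter units; after 24 h chemical exposure, reporter mRNA measured by RT-PCR, 6-FAM labelling, HpaI digestion and capillary electrophoresis. Bidirectional fitting relative to DMSO.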

[14] = ATG_PPRE_CIS: Attagene CIS-FACTORIAL HepG2 Assay for human Peroxisome Proliferator-activated Response Element (PPRE) (AID 2282958); settings: HepG2 PPRE cis-element reporter, Attagene transcription factor profiling; actives raise or lower the signal
How it was run: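 HepG2 cells transiently transfected with multiplexed cis-element reporter units measure endogenous transcription factor activity. After 24 h compound exposure, reporter mRNA is quantified by RT-PCR, 6-FAM labeling, HpaI digestion and capillary electrophoresis; bidirectional fits are made against DMSO baseline.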

[15] = ATG_RORE_CIS: Attagene CIS-FACTORIAL HepG2 Assay for human RAR-related Orphan Receptor Element (RORE) (AID 2282959); settings: HepG2 Attagene cis-factorial RORE reporter, mRNA; actives raise or lower the signal
How it was run: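 HepG2 cells transiently transfected with multiple cis-element reporter transcription units, exposed to chemical for 24 h. Reporter mRNA quantified by RT-PCR, 6-FAM primer-extension labeling, HpaI digestion and capillary electrophoresis; bidirectional fit versus DMSO baseline.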

[16] = ATG_Sox_CIS: Attagene CIS-FACTORIAL HepG2 Assay for human SRY-box transcription factor (SOX) (AID 2282960); settings: HepG2 Attagene cis-factorial SOX reporter, mRNA; actives raise or lower the signal
How it was run: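 HepG2 cells transiently transfected with cis-element-driven multiple reporter transcription units, dosed 24 h; reporter mRNA measured by RT-PCR, FAM labelling, HpaI digestion and capillary electrophoresis. Bidirectional fit versus DMSO baseline.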

[17] = target: Transcription factor Sp1 (Homo sapiens) (UniProt P08047); test: ATG_Sp1_CIS: Attagene CIS-FACTORIAL HepG2 Assay for human Specificity Protein 1 (Sp1) (AID 2282961); settings: HepG2 Sp1 cis-reporter transcription, actives raise or lower the signal
Sequence of Transcription factor Sp1 (Homo sapiens) (P08047 whole entry, looked up): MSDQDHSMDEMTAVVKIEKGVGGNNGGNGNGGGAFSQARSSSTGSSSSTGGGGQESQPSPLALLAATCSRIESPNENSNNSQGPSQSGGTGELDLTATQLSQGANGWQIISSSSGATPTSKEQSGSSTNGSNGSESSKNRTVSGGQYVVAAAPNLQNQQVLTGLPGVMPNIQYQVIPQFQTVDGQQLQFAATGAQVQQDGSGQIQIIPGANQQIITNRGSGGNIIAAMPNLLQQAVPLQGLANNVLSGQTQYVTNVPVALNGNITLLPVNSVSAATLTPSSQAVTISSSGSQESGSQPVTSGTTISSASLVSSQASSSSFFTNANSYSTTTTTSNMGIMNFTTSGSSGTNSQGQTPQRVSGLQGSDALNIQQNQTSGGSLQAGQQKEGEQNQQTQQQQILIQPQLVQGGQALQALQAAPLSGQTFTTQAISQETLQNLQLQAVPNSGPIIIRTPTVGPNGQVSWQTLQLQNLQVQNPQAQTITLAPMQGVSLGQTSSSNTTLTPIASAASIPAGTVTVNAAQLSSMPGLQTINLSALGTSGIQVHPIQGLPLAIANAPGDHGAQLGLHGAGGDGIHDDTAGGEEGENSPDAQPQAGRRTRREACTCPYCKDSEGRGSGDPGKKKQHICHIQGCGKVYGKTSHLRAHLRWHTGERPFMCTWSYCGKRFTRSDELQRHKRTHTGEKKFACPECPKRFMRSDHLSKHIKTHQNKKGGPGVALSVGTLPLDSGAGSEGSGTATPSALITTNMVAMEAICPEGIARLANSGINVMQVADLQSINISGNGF
How it was run: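 HepG2 cells transiently transfected with multiple reporter transcription units driven by cis-regulatory elements; Sp1-responsive reporter mRNA measured 24 h after dosing by RT-PCR and capillary electrophoresis fluorescence, fitted bidirectionally against DMSO baseline.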

[18] = ATG_SREBP_CIS: Attagene CIS-FACTORIAL HepG2 Assay for human Sterol Regulatory Element Binding (SREBP) (AID 2282962); settings: HepG2 Attagene cis-factorial SREBP reporter, mRNA; actives raise or lower the signal
How it was run: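 HepG2 cells transiently transfected with multiplexed cis-element reporter units report endogenous transcription factor activity. After 24 h of chemical exposure, reporter mRNA was quantified by RT-PCR, 6-FAM labelling, HpaI digestion and capillary electrophoresis; bidirectional fits used DMSO as baseline.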

[19] = target: Signal transducer and activator of transcription 3 (Homo sapiens) (UniProt P40763); test: ATG_STAT3_CIS: Attagene CIS-FACTORIAL HepG2 Assay for human Signal Transducer and Activator of Transcription 3 (STAT3) (AID 2282963); settings: HepG2, Attagene cis-factorial STAT3 reporter transcription; actives raise or lower the signal
Sequence of Signal transducer and activator of transcription 3 (Homo sapiens) (P40763 whole entry, looked up): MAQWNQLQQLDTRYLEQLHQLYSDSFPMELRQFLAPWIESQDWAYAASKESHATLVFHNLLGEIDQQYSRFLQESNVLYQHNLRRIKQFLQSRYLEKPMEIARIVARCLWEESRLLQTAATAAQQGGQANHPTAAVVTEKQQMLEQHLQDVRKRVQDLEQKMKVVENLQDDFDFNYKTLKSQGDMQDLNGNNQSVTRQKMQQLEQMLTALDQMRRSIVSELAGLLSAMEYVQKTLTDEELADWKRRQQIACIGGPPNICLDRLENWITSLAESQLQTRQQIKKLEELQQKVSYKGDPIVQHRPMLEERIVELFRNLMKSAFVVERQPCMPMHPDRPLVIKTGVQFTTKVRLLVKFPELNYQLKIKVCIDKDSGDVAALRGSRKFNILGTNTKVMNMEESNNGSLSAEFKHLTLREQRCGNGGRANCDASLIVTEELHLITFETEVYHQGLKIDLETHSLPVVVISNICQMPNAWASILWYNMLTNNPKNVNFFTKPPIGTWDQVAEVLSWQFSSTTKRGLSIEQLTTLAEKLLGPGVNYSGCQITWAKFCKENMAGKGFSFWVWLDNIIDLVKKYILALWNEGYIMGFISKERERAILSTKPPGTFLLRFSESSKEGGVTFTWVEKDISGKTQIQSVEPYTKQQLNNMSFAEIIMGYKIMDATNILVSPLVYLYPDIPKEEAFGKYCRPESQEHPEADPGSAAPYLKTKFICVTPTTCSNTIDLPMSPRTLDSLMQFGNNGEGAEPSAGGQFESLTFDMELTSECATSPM
How it was run: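 HepG2 cells transiently transfected with cis-element-driven multiple reporter transcription units; after 24 h chemical exposure, reporter mRNA measured by RT-PCR, 6-FAM primer-extension labelling, HpaI digestion and capillary electrophoresis. Bidirectional fitting versus DMSO baseline.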

[20] = ATG_TA_CIS: Attagene CIS-FACTORIAL HepG2 Assay for human TA Basal Promoter (AID 2282964); settings: HepG2 Attagene CIS-factorial TA basal promoter reporter; actives raise or lower the signal
How it was run: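 Background-control readout: TA basal promoter reporter mRNA, fitted in both directions relative to DMSO. Measured by RT-PCR and capillary electrophoresis 24 hours after treating HepG2 human liver cells transiently carrying multiplexed cis-regulated reporter constructs.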

Measured: AC50

NCC(F)(F)C(F)(F)C(F)(F)C(F)(F)F
inactive: all assays above

COc1cc2c(c(OC)c1OC)-c1ccc(OC)c(=O)cc1[C@@H](NC(C)=O)CC2
active: [2] 0.0925 µM | [7] 0.619 µM
not listed: [11] | [14]
inactive: all other assays above

Cc1nccn1-c1ccc(Sc2cccc(C3(C(N)=O)CCOCC3)c2)cc1
active: [2] 1.01 µM | [3] 5.85 µM | [4] 7.26 µM | [8] 7.22 µM | [10] 6.89 µM | [11] 3.41 µM | [15] 5.29 µM | [17] 2.31 µM | [18] 2.08 µM
not listed: [14]
inactive: all other assays above

S=P(N1CC1)(N1CC1)N1CC1
inactive: [1] | [2] | [3] | [4] | [5] | [6] | [7] | [8] | [9] | [10] | [11] | [12] | [14] | [15] | [16] | [17] | [18] | [19] | [20]
active: [13] 12.1 µM [middle of 4 runs] | [18] 157 µM

FC(F)C(F)(F)COCC1CO1 (stereo not drawn)
inactive: all assays above

CC(C)CCCCCCOC(=O)C1CCCCC1C(=O)OCCCCCCC(C)C (stereo not drawn)
active: [13] 1.17 µM
not listed: [9] | [11]
inactive: all other assays above

C=CCc1cc(S(=O)(=O)c2ccc(O)c(CC=C)c2)ccc1O
active: [2] 51.1 µM | [9] 54.7 µM | [10] 47 µM | [12] 33.4 µM | [13] 2.77 µM | [14] 8.96 µM | [15] 17.4 µM | [18] 9.26 µM | [20] 33.4 µM
inactive: all other assays above

COc1cc(C(C)C)c2c(c1)S(=O)(=O)N(COc1cc(=O)n3cccc(OCCN4CCCCC4)c3n1)C2=O
active: [3] 4.22 µM | [4] 5.08 µM | [6] 12.3 µM | [7] 5.04 µM | [8] 13.9 µM | [9] 2.75 µM | [10] 9.28 µM | [12] 8.11 µM | [13] 3.27 µM | [15] 8.25 µM | [16] 4.26 µM | [17] 3.94 µM | [18] 3.78 µM
inactive: [1] | [2] | [5] | [11] | [19] | [20]

Cc1cccc(O)c1C
inactive: [1] | [2] | [3] | [4] | [5] | [6] | [7] | [8] | [9] | [10] | [11] | [12] | [13] | [14] | [15] | [16] | [17] | [18] | [19] | [20]
active: [2] 23.7 µM | [13] 31.1 µM

OC(O)(C(F)C(O)(O)C(F)(F)F)C(F)(F)F
active: [4] 27.8 µM and 9.44 µM | [14] 3.62 µM | [17] 64.6 µM and 96.6 µM | [18] 66.4 µM and 37.5 µM
inactive: [1] | [2] | [3] | [5] | [6] | [7] | [8] | [9] | [10] | [11] | [12] | [13] | [14] | [15] | [16] | [19] | [20]

O=S(=O)(O)CCC(F)(F)C(F)(F)C(F)(F)C(F)(F)C(F)(F)C(F)(F)F
inactive: all assays above

FC(F)=C(F)C(F)(F)C(F)(F)C(F)(F)C(F)(F)C(F)(F)C(F)(F)F
inactive: all assays above

OCCC(F)(F)C(F)(F)C(F)(F)C(F)(F)F
inactive: all assays above
